Assay [1] can be described thus: Wnt pathway potentiators raising nuclear beta-catenin – imaging, WNT3A-conditioned medium, mouse C2C12, NPC library, primary screen (AID 1117326; in the data active = nuclear beta-catenin stimulation mostly above about 4.2%, no sharp cut-off; inactive = mostly below about 10%; note: reference of the scale not given here). Particulars: stronger effect = higher value.
Assay [2] can be described thus: stimulators of insulin release from INS-1E, primary screen, cell-based, 5 mM glucose, NPC library (AID 1117329;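 active = compound raises insulin release from rat beta cells at 5 mM glucose, no numeric limit stated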; note: reference of the scale not given here). Particulars: rat INS-1E insulin secretion, at 10 µM, stronger effect = higher value.
The nature of assay [3]: growth inhibition of GSK3B-pretreated HCT116 cells – cell-based, CellTiter-Glo, 0.2 to 20 µM (AID 1117336;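 active = compounds lowering colon cancer cell viability after pretreatment blocking the GSK3B kinase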). The settings on record: HCT116 viability after GSK3B inhibitor, at 20 µM, stronger effect = higher value.
Assay [4] in a line: inhibition of endothelial tube formation, primary screen, imaging, VEGF stimulated, CD31 staining, tube area, NPC library (AID 1117340;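 active = compound that reduces growth-factor-driven endothelial tube area in a mixed cell culture, no cutoff stated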). The settings on record: VEGF-stimulated ADSC/ECFC co-culture, at 10 µM, stronger effect = higher value.
A short description of assay [5]: GLP1 release stimulators, primary, NCI-H716, NPC library (AID 1117341;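 active = compound raises GLP1 secretion from the human gut endocrine cells, with no numeric limit stated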; note: reference of the scale not given here). The settings on record: NCI-H716 cells, at 10 µM, stronger effect = higher value.
Assay [6] can be described thus: HCT116 colon cancer cell growth inhibition, primary screen, CellTiter-Glo luminescence, NPC library (AID 1117342). The settings on record: at 20 µM (top of the series).
Assay [7] in a line: reduced SW480 viability measured with CellTiter-Glo, NPC library, primary (AID 1117343;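 active = compounds that lower viability of the colon cancer cells in the luminescence readout, with no numeric limit stated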). The settings on record: CellTiter-Glo luminescence; at 20 µM (top of the series).
Assay [8] in a line: NPC library primary testing for decreased DLD-1 cell viability via CellTiter-Glo (AID 1117346;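 active = compounds that lower survival of DLD-1 colon cancer cells in the luminescence readout, no cutoff given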). Particulars: DLD-1 viability, CellTiter-Glo luminescence; at 20 µM (top of the series). For orientation: Cellular ATP, detected with luciferase, serves as a proxy for viable cell number.

Each structure is given as a SMILES string. Calls of active or inactive are those of the source.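 Rule for the calls, unless noted: active = compounds that lower survival of HCT116 colon cancer cells in the luminescence readout, no numeric limit stated; inactive = the rest.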

In the case of `CC(=O)CCC(=O)O`, the nuclear beta-catenin stimulation was -1.6% (inactive) in assay [1] (at 10 µM) and -1.3% in assay [1] (stimulation, at 2 µM). Also, the insulin secretion stimulation in assay [2] was 2% (inactive). Besides, the viability decrease in assay [3] is -4.6% (inactive). Further, the tube area decrease in assay [4] is 0.2% (inactive). Further, in assay [5], the GLP1 secretion stimulation was -2.2% (inactive). In addition, the inhibition of viability in assay [6] was -6.13% (inactive). Further, the viability decrease (inhibition) was 20% (inactive) in assay [7] and -8.6% (inactive) in assay [8].

Take `O=C(c1ccco1)N1CCNCC1`: the nuclear beta-catenin stimulation in assay [1] (at 10 µM) was 4.5% (inactive); in assay [1] (stimulation, at 2 µM), -0.4%. Further, the insulin secretion stimulation in assay [2] was 0.1% (inactive). In assay [3], the viability decrease is -3.6% (inactive). The tube area decrease in assay [4] is -16.6% (inactive). Moreover, the GLP1 secretion stimulation in assay [5] is -0.5% (inactive). For the same compound, the inhibition of viability in assay [6] is -8.9% (inactive). Further, the viability decrease (inhibition) was -21.1% (inactive) in assay [7] and 5.4% (inactive) in assay [8].

As to `CCCCCCCCCCCCCCCCCC(=O)OCC(O)CO` (configuration not stated), the nuclear beta-catenin stimulation in assay [1] (at 10 µM) was -0.4% (inactive); in assay [1] (stimulation, at 2 µM) it was 1.7%. Besides, the insulin secretion stimulation in assay [2] was 2.1% (inactive). For the same compound, the viability decrease in assay [3] is 1% (inactive). Besides, in assay [4], the tube area decrease was -4.1% (inactive). Besides, the GLP1 secretion stimulation in assay [5] is -0.3% (inactive). In addition, the inhibition of viability in assay [6] is 2.77% (inactive). In addition, the viability decrease (inhibition) is -13.8% (inactive) in assay [7] and -7.2% (inactive) in assay [8].

For the compound `Cc1cccc(C)c1NC(=O)c1cc(S(N)(=O)=O)c(Cl)cc1O`, the nuclear beta-catenin stimulation in assay [1] (at 10 µM) is -1.8% (inactive); in assay [1] (stimulation, at 2 µM), 0.7%. The insulin secretion stimulation in assay [2] is -1.9% (inactive). The viability decrease in assay [3] was -8.6% (inactive). Further, the tube area decrease in assay [4] was -2.4% (inactive). For the same compound, the GLP1 secretion stimulation in assay [5] is -2.3% (inactive). Further, in assay [6], the inhibition of viability is -3.4% (inactive). Further, the viability decrease (inhibition) in assay [7] was 3.4% (inactive); in assay [8], -5.4% (inactive).

In the case of `COc1ccc2cc(Br)ccc2c1`, the nuclear beta-catenin stimulation in assay [1] (at 10 µM) was -0.6% (inactive); in assay [1] (stimulation, at 2 µM), -0.3%. For the same compound, the insulin secretion stimulation in assay [2] was 0.9% (inactive). The viability decrease in assay [3] was -1.1% (inactive). In addition, the tube area decrease in assay [4] is 3.3% (inactive). In addition, the GLP1 secretion stimulation in assay [5] is -5% (inactive). The inhibition of viability in assay [6] was -2.2% (inactive). The viability decrease (inhibition) was -5.1% (inactive) in assay [7] and -6% (inactive) in assay [8].

With `Cc1cc(O)c(C)c(C)c1O`, the nuclear beta-catenin stimulation is 2.1% (inactive) in assay [1] (at 10 µM) and -0.4% in assay [1] (stimulation, at 2 µM). In addition, the insulin secretion stimulation in assay [2] was 1.3% (inactive). In addition, the viability decrease in assay [3] was 4.5% (inactive). Besides, the tube area decrease in assay [4] is -1.3% (inactive). Besides, in assay [5], the GLP1 secretion stimulation is -0.5% (inactive). Moreover, the inhibition of viability in assay [6] is -1.8% (inactive). In addition, the viability decrease (inhibition) is -15.7% (inactive) in assay [7] and -26.1% (inactive) in assay [8].

Turning to `C=C(C)C(=O)OCC(O)CO` (configuration not stated), the nuclear beta-catenin stimulation in assay [1] (at 10 µM) is 7.5% (inactive); in assay [1] (stimulation, at 2 µM), 28.1%. Besides, the insulin secretion stimulation in assay [2] was 2.7% (inactive). For the same compound, the viability decrease in assay [3] was 3% (inactive). Besides, in assay [4], the tube area decrease is -13.7% (inactive). Besides, in assay [5], the GLP1 secretion stimulation was -1.4% (inactive). Besides, the inhibition of viability in assay [6] is 1.9% (inactive). Further, the viability decrease (inhibition) was -10.3% (inactive) in assay [7] and 20.3% (inactive) in assay [8].

Take `Oc1cccc(O)c1O`: the nuclear beta-catenin stimulation is 5% (inactive) in assay [1] (at 10 µM) and 2.5% in assay [1] (stimulation, at 2 µM). In assay [2], the insulin secretion stimulation is 2.5% (inactive). Further, the viability decrease in assay [3] was 68.9% (active). Moreover, the tube area decrease in assay [4] is 24.9% (inactive). For the same compound, in assay [5], the GLP1 secretion stimulation was -1% (inactive). Moreover, the inhibition of viability in assay [6] is 45.7% (inactive). In addition, the viability decrease (inhibition) in assay [7] was 101% (active); in assay [8], 17.2% (inactive).

With `O=C1CCC(=O)N1CO`, the nuclear beta-catenin stimulation in assay [1] (at 10 µM) was -2.4% (inactive); in assay [1] (stimulation, at 2 µM), -0.7%. Moreover, in assay [2], the insulin secretion stimulation is 3.1% (inactive). Further, the viability decrease in assay [3] is -0.6% (inactive). The tube area decrease in assay [4] was -5.1% (inactive). Besides, the GLP1 secretion stimulation in assay [5] was -1.4% (inactive). In addition, in assay [6], the inhibition of viability is 1.8% (inactive). The figures for the viability decrease (inhibition) in assay [7] and in assay [8] were 9.6% (inactive) and -2.7% (inactive), respectively.

As for `Nc1nc(=O)n([C@@H]2O[C@H](CO)[C@@H](O)[C@@H]2F)cc1I`, the nuclear beta-catenin stimulation in assay [1] (at 10 µM) is 8% (inactive); in assay [1] (stimulation, at 2 µM), 1.8%. Also, the insulin secretion stimulation in assay [2] is 0.8% (inactive). In assay [3], the viability decrease was 2.9% (inactive). The tube area decrease in assay [4] was 74% (active). The GLP1 secretion stimulation in assay [5] was -3.9% (inactive). Besides, the inhibition of viability in assay [6] is 23.7% (inactive). The viability decrease (inhibition) in assay [7] was 32.2% (inactive); in assay [8], 23.1% (inactive).

For `CC(C(O)c1ccccc1)N(C)CCOC(c1ccccc1)c1ccccc1` (configuration not stated), the nuclear beta-catenin stimulation was 4.3% (inactive) in assay [1] (at 10 µM) and 2.3% in assay [1] (stimulation, at 2 µM). In addition, the insulin secretion stimulation in assay [2] is 2.45% (inactive). In addition, the viability decrease in assay [3] is 77.3% (active). For the same compound, the tube area decrease in assay [4] was 14.1% (inactive). Besides, in assay [5], the GLP1 secretion stimulation was 7.4% (inactive). Also, in assay [6], the inhibition of viability was 86.9% (active). Further, the results for the viability decrease (inhibition) in assay [7] and in assay [8] were 133% (active) and 81.5% (active), respectively.

For the compound `CCCC(=O)Nc1ccc(O)c(C(C)=O)c1`, the nuclear beta-catenin stimulation is 1.7% (inactive) in assay [1] (at 10 µM) and 0.4% in assay [1] (stimulation, at 2 µM). For the same compound, the insulin secretion stimulation in assay [2] was 3.1% (inactive). The viability decrease in assay [3] was -4.4% (inactive). Also, in assay [4], the tube area decrease is -7% (inactive). The GLP1 secretion stimulation in assay [5] was -3.4% (inactive). In assay [6], the inhibition of viability was 2.9% (inactive). The results for the viability decrease (inhibition) in assay [7] and in assay [8] were -3.5% (inactive) and 2.6% (inactive), respectively.

For `CC(=O)Nc1ccc(OCCOCCOc2ccc(NC(C)=O)cc2)cc1`, the nuclear beta-catenin stimulation in assay [1] (at 10 µM) was 0.3% (inactive); in assay [1] (stimulation, at 2 µM) it was 0.3%. Moreover, the insulin secretion stimulation in assay [2] is -2.6% (inactive). Besides, in assay [3], the viability decrease was 0.7% (inactive). For the same compound, the tube area decrease in assay [4] was -0.3% (inactive). In addition, in assay [5], the GLP1 secretion stimulation was -1.2% (inactive). Further, the inhibition of viability in assay [6] was -3.5% (inactive). The viability decrease (inhibition) in assay [7] is 11.3% (inactive); in assay [8], -8.2% (inactive).

Values taken from PubChem BioAssay.
